Reference: PubChem BioAssay (NCI)
The panel holds about 83,000 compounds, 20% with a hit somewhere; the sample as a whole holds those more often.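 Testing used 96-well plates and a 48-hour single-concentration exposure. Example: -40 means 40% of the starting cells died.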 Active and inactive are the calls of the source. How the source made its calls: active means growth percent below 10; inactive means the rest.

How the values were obtained:
Experiment in all cases: NCI-60 one-dose screen, 48 h (100 = growth as untreated, 0 = no growth, -100 = all killed)
NCI-H23 lung = test system: NCI-H23 lung
NCI-H226 lung = test system: NCI-H226 lung
NCI-H322M lung = test system: NCI-H322M lung
HOP-62 NSCLC = test system: HOP-62 NSCLC
NCI-H460 lung = test system: NCI-H460 lung
HOP-92 NSCLC = test system: HOP-92 NSCLC
NCI-H522 lung = details: 10 µM unless noted
A549/ATCC NSCLC = test system: A549/ATCC NSCLC
786-0 renal = test system: 786-0 renal
COLO 205 colon = test system: COLO 205 colon
DU-145 prostate = test system: DU-145 prostate
K-562 leukemia = test system: K-562 leukemia
MALME-3M melanoma = test system: MALME-3M melanoma
MDA-MB-231 breast = test system: MDA-MB-231 breast
RXF 393 renal = test system: RXF 393 renal
SF-268 CNS = test system: SF-268 CNS
SF-295 CNS = test system: SF-295 CNS
SF-539 CNS = test system: SF-539 CNS
UACC-257 melanoma = details: 10 µM unless noted
M14 melanoma = test system: M14 melanoma

Measured: growth

O[C@H]1[C@H]2c3cc4c(cc3CN3CCC(=C[C@@H]1O)[C@H]23)OCO4
active: HOP-92 NSCLC; 10 µM unless noted -3.91% | COLO 205 colon; 10 µM unless noted 9.67% | DU-145 prostate; 10 µM unless noted 9.62%
inactive: NCI-H23 lung; 10 µM unless noted 15.3% | NCI-H226 lung; 10 µM unless noted 15.3% | NCI-H322M lung; 10 µM unless noted 18.5% | HOP-62 NSCLC; 10 µM unless noted 26.5% | NCI-H460 lung; 10 µM unless noted 18.4% | NCI-H522 lung 25% | A549/ATCC NSCLC; 10 µM unless noted 19.1% | 786-0 renal; 10 µM unless noted 31.9% | K-562 leukemia; 10 µM unless noted 21.4% | MALME-3M melanoma; 10 µM unless noted 41.9% | MDA-MB-231 breast; 10 µM unless noted 39.6% | RXF 393 renal; 10 µM unless noted 19% | SF-268 CNS; 10 µM unless noted 24.4% | SF-295 CNS; 10 µM unless noted 34% | SF-539 CNS; 10 µM unless noted 14% | UACC-257 melanoma 45.7% | M14 melanoma; 10 µM unless noted 15.9%

COc1ccc(N=N/N=c2\sc3cc(OC)ccc3n2C)cc1
inactive: NCI-H23 lung; 10 µM unless noted 79.6% | NCI-H226 lung; 10 µM unless noted 81.8% | NCI-H322M lung; 10 µM unless noted 83.9% | HOP-62 NSCLC; 10 µM unless noted 86.4% | NCI-H460 lung; 10 µM unless noted 94.9% | HOP-92 NSCLC; 10 µM unless noted 71.2% | NCI-H522 lung 73.8% | A549/ATCC NSCLC; 10 µM unless noted 69.8% | 786-0 renal; 10 µM unless noted 105% | COLO 205 colon; 10 µM unless noted 92.2% | DU-145 prostate; 10 µM unless noted 91.8% | K-562 leukemia; 10 µM unless noted 80.8% | MALME-3M melanoma; 10 µM unless noted 109% | MDA-MB-231 breast; 10 µM unless noted 90.5% | RXF 393 renal; 10 µM unless noted 105% | SF-268 CNS; 10 µM unless noted 97.6% | SF-295 CNS; 10 µM unless noted 83.3% | SF-539 CNS; 10 µM unless noted 99.4% | UACC-257 melanoma 80% | M14 melanoma; 10 µM unless noted 110%

CN(C)c1ccc(N=Nc2cccc3ccccc23)cc1
inactive: NCI-H23 lung; 10 µM unless noted 84.3% | NCI-H226 lung; 10 µM unless noted 63.5% | NCI-H322M lung; 10 µM unless noted 94.4% | HOP-62 NSCLC; 10 µM unless noted 85.7% | NCI-H460 lung; 10 µM unless noted 92.7% | HOP-92 NSCLC; 10 µM unless noted 74% | NCI-H522 lung 95% | A549/ATCC NSCLC; 10 µM unless noted 89.8% | 786-0 renal; 10 µM unless noted 100% | COLO 205 colon; 10 µM unless noted 87.2% | DU-145 prostate; 10 µM unless noted 107% | K-562 leukemia; 10 µM unless noted 117% | MALME-3M melanoma; 10 µM unless noted 101% | MDA-MB-231 breast; 10 µM unless noted 80.1% | RXF 393 renal; 10 µM unless noted 98.9% | SF-268 CNS; 10 µM unless noted 95.1% | SF-295 CNS; 10 µM unless noted 91.5% | SF-539 CNS; 10 µM unless noted 97.1% | UACC-257 melanoma 96.3% | M14 melanoma; 10 µM unless noted 80.5%

O=C(Nc1c(Cl)cccc1Cl)Oc1cccc2cccnc12
active: NCI-H460 lung; 100 µM 9% | NCI-H522 lung -4.33% [100 µM] | SF-295 CNS; 10 µM -11.3% | UACC-257 melanoma -8.59% [100 µM]
inactive: NCI-H23 lung; 10 µM 36.5% | NCI-H23 lung; 100 µM 20.2% | NCI-H226 lung; 10 µM 66.1% | NCI-H226 lung; 100 µM 13.9% | NCI-H322M lung; 10 µM 23.7% | NCI-H322M lung; 100 µM 25% | HOP-62 NSCLC; 10 µM 47.5% | HOP-62 NSCLC; 100 µM 28.8% | NCI-H460 lung; 10 µM 27.1% | HOP-92 NSCLC; 10 µM 53.2% | HOP-92 NSCLC; 100 µM 23.2% | A549/ATCC NSCLC; 10 µM 38% | A549/ATCC NSCLC; 100 µM 18.2% | 786-0 renal; 10 µM 72% | 786-0 renal; 100 µM 31.3% | COLO 205 colon; 10 µM 52.4% | COLO 205 colon; 100 µM 92.8% | DU-145 prostate; 10 µM 82.5% | DU-145 prostate; 100 µM 49.1% | K-562 leukemia; 10 µM 11.3% | K-562 leukemia; 100 µM 11.1% | MALME-3M melanoma; 10 µM 52.8% | MALME-3M melanoma; 100 µM 47.5% | MDA-MB-231 breast; 10 µM 49.5% | MDA-MB-231 breast; 100 µM 20.4% | RXF 393 renal; 10 µM 73.3% | RXF 393 renal; 100 µM 64.4% | SF-268 CNS; 10 µM 51.4% | SF-268 CNS; 100 µM 21.7% | SF-295 CNS; 100 µM 19.6% | SF-539 CNS; 10 µM 28.2% | SF-539 CNS; 100 µM 22.9% | M14 melanoma; 10 µM 40% | M14 melanoma; 100 µM 12.3%

CN(C)CCOc1ccc2c(c1)C(=O)/C(=C\c1ncc([N+](=O)[O-])n1C)C2
active: NCI-H23 lung; 10 µM unless noted -42.7% | NCI-H226 lung; 10 µM unless noted -38.5% | NCI-H322M lung; 10 µM unless noted 6.13% | HOP-62 NSCLC; 10 µM unless noted -17.8% | NCI-H460 lung; 10 µM unless noted -57.5% | HOP-92 NSCLC; 10 µM unless noted -54.3% | NCI-H522 lung -59.8% | A549/ATCC NSCLC; 10 µM unless noted -29.6% | 786-0 renal; 10 µM unless noted -26.4% | COLO 205 colon; 10 µM unless noted -91.9% | DU-145 prostate; 10 µM unless noted -37.8% | K-562 leukemia; 10 µM unless noted -39.7% | MALME-3M melanoma; 10 µM unless noted -72.7% | MDA-MB-231 breast; 10 µM unless noted -21.1% | RXF 393 renal; 10 µM unless noted -60.5% | SF-268 CNS; 10 µM unless noted -44.4% | SF-295 CNS; 10 µM unless noted -12.7% | SF-539 CNS; 10 µM unless noted -73.2% | UACC-257 melanoma -38.6% | M14 melanoma; 10 µM unless noted -67.2%

O=C1NC(=O)/C(=C/C=C/c2ccccc2)S1
inactive: NCI-H23 lung; 10 µM unless noted 32.6% | NCI-H226 lung; 10 µM unless noted 75.8% | NCI-H322M lung; 10 µM unless noted 51.4% | HOP-62 NSCLC; 10 µM unless noted 22.5% | NCI-H460 lung; 10 µM unless noted 10.6% | HOP-92 NSCLC; 10 µM unless noted 45.2% | NCI-H522 lung 24.4% | A549/ATCC NSCLC; 10 µM unless noted 89.1% | COLO 205 colon; 10 µM unless noted 80.7% | DU-145 prostate; 10 µM unless noted 50.3% | K-562 leukemia; 10 µM unless noted 31.1% | MALME-3M melanoma; 10 µM unless noted 60.2% | MDA-MB-231 breast; 10 µM unless noted 82.5% | RXF 393 renal; 10 µM unless noted 66.3% | SF-268 CNS; 10 µM unless noted 31.8% | SF-295 CNS; 10 µM unless noted 14.3% | UACC-257 melanoma 45.1% | M14 melanoma; 10 µM unless noted 12.3%
active: 786-0 renal; 10 µM unless noted 1.55% | SF-539 CNS; 10 µM unless noted -6.41%

NC(=O)/C=C/C(=O)c1c(Cl)cccc1Cl
active: NCI-H23 lung; 10 µM unless noted -79.1% | HOP-62 NSCLC; 10 µM unless noted -4.87% | NCI-H460 lung; 10 µM unless noted -34.1% | HOP-92 NSCLC; 10 µM unless noted -99.3% | NCI-H522 lung -59.5% | A549/ATCC NSCLC; 10 µM unless noted -43.1% | 786-0 renal; 10 µM unless noted -98.8% | COLO 205 colon; 10 µM unless noted -89.6% | DU-145 prostate; 10 µM unless noted -75.9% | K-562 leukemia; 10 µM unless noted -19.2% | MALME-3M melanoma; 10 µM unless noted -68.4% | MDA-MB-231 breast; 10 µM unless noted -79.1% | RXF 393 renal; 10 µM unless noted -41.6% | SF-268 CNS; 10 µM unless noted -57.3% | SF-539 CNS; 10 µM unless noted -95.4% | UACC-257 melanoma -81.7% | M14 melanoma; 10 µM unless noted -96.5%
inactive: NCI-H226 lung; 10 µM unless noted 37.9% | NCI-H322M lung; 10 µM unless noted 19.1% | SF-295 CNS; 10 µM unless noted 81.9%
